Test results taken from PubChem BioAssay (NCATS).
Values joined by “and” are separate entries in the source; they are usually repeats but may differ in a detail not shown here. Identical values can stand only once. Results filed as inconclusive are left out. Values without a mark were called inactive. Active and inactive are the calls of the source. The call rests on the fitted dose curve; in most records, active means well fitted curve in the direction sought with a large enough effect; inconclusive means small, poorly fitted or top-dose-only effect, or another doubt; inactive means no such curve, though single readings can be large; an effect the other way counts as inactive or inconclusive.

How the values were obtained:
HEK293 = assay: Cytotoxic Profiling of Annotated Libraries Using Quantitative High-Throughput Screening (AID 1296008); details: Five cell lines viability, CellTiter-Glo ATP luminescence, 48-72 h; max response: hits give low values; further: nearly all actives have a fitted effect of over 60% in size
Method in brief: (§1)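 Cytotoxicity was measured as CellTiter-Glo ATP luminescence, read after 10 min at room temperature. Compound treatment of the cells lasted 48 or 72 hr at 37 degrees Celsius in a qHTS format.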

HaCat [1] = assay: as above; details: Five cell lines viability, CellTiter-Glo ATP luminescence, 48-72 h; max response: hits give low values
Method in brief: as §1

KB-3-1 = assay: as above; details: Five cell lines viability, CellTiter-Glo ATP luminescence, 48-72 h; max response: hits give low values
Method in brief: as §1

NIH3T3 [2] = assay: as above; details: Five cell lines viability, CellTiter-Glo ATP luminescence, 48-72 h; max response: hits give low values
Method in brief: as §1

MCC-13 = assay: qHTS assay to identify novel small-molecules to repurpose for Merkel cell carcinoma treatment (AID 1296009); details: MCC and control cell lines, CellTiter-Glo viability, 72 h; series mostly up to 46 µM; further: nearly all actives have a fitted effect of over 60% in size
Method in brief: (§2)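 Cell viability, measured as CellTiter-Glo luminescence, was normalized between DMSO and no-cell wells. The cells had been exposed to 8- or 11-point compound dilutions for 72 hr at 37 degree celsius.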

MCC-26 = assay: as above; details: MCC and control cell lines, CellTiter-Glo viability, 72 h; series mostly up to 46 µM
Method in brief: as §2

MKL-1 = assay: as above; details: MCC and control cell lines, CellTiter-Glo viability, 72 h; series mostly up to 46 µM
Method in brief: as §2

MKL-2 = assay: as above; details: MCC and control cell lines, CellTiter-Glo viability, 72 h; series mostly up to 46 µM
Method in brief: as §2

UISO = assay: as above; details: MCC and control cell lines, CellTiter-Glo viability, 72 h; series mostly up to 46 µM
Method in brief: as §2

WaGa = assay: as above; details: MCC and control cell lines, CellTiter-Glo viability, 72 h; series mostly up to 46 µM
Method in brief: as §2

CAOV3 = assay: Primary qHTS to identify gynecologic anti-cancer compounds using libraries of approved drugs and bioactive compounds (AID 1345084); details: Gynecologic cancer cell panel viability, ATPlite luminescence, 48 h; series mostly up to 57.5 µM; further: nearly all actives have a fitted effect of over 55% in size
Method in brief: (§3)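 Cells, 1,000 per well, plated 16 h, then exposed 48 h at 37 C to compounds. Viability by ATPlite luminescence after 15 min at room temperature.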

CASKI = assay: as above; details: Gynecologic cancer cell panel viability, ATPlite luminescence, 48 h; series mostly up to 57.5 µM
Method in brief: as §3

Hek293T [3] = assay: as above; details: Gynecologic cancer cell panel viability, ATPlite luminescence, 48 h, control line for the selectivity index; series mostly up to 57.5 µM
Method in brief: as §3

JEG-3 = assay: as above; details: Gynecologic cancer cell panel viability, ATPlite luminescence, 48 h; series mostly up to 57.5 µM
Method in brief: as §3

HACAT [4] = assay: qHTS assay to identify novel small-molecules to repurpose for Merkel cell carcinoma treatment (AID 1296009); details: MCC and control cell lines, CellTiter-Glo viability, 72 h; series mostly up to 44.8 µM; further: nearly all actives have a fitted effect of over 60% in size
Method in brief: as §2

NIH3T3 [5] = assay: as above; details: MCC and control cell lines, CellTiter-Glo viability, 72 h; at 44.8 µM (top of the series) unless noted
Method in brief: as §2

C33A = assay: Primary qHTS to identify gynecologic anti-cancer compounds using libraries of approved drugs and bioactive compounds (AID 1345084); details: Gynecologic cancer cell panel viability, ATPlite luminescence, 48 h; series mostly up to 57.5 µM; further: nearly all actives have a fitted effect of over 55% in size
Method in brief: as §3

Es-2 = assay: as above; details: Gynecologic cancer cell panel viability, ATPlite luminescence, 48 h; series mostly up to 57.5 µM
Method in brief: as §3

HeLa = assay: as above; details: Gynecologic cancer cell panel viability, ATPlite luminescence, 48 h; series mostly up to 57.5 µM
Method in brief: as §3

HEK293T [6] = assay: qHTS assay to identify novel small-molecules to repurpose for Merkel cell carcinoma treatment (AID 1296009); details: MCC and control cell lines, CellTiter-Glo viability, 72 h; at 44.8 µM (top of the series) unless noted; further: nearly all actives have a fitted effect of over 60% in size
Method in brief: as §2
On the % scale 0 is the no-effect control and ±100 the full control effect; potency means the concentration at half of the fitted maximal effect.

CCc1c2c(nc3ccc(O)cc13)-c1cc3c(c(=O)n1C2)COC(=O)[C@]3(O)CC
Potency (HEK293): 14.6 nM (active) and 16.6 nM (active)
Potency (HaCat [1]): 58 nM (active) and 105 nM (active)
Potency (KB-3-1): 291 nM (active) and 235 nM (active)
Potency (NIH3T3 [2]): 731 nM (active)
Potency (MCC-13): 29.6 nM (active)
Potency (MCC-26): 37.2 nM (active)
Potency (MKL-1): 11.8 nM (active)
Potency (MKL-2): 41.8 nM (active)
Potency (UISO): 20.9 nM (active)
Potency (WaGa): 4.7 nM (active)
Potency (CAOV3): 251 nM (active)
Potency (CASKI): 126 nM (active)
Potency (Hek293T [3]): 891 nM (active)
Potency (JEG-3): 8910 nM (active)

COc1cc(C(C)C)c2c(c1)S(=O)(=O)N(COc1cc(=O)n3cccc(OCCN4CCCCC4)c3n1)C2=O
max response (HEK293): -21.7%
outcome (HaCat [1]): inactive
outcome (KB-3-1): inactive
outcome (NIH3T3 [2]): inactive
Potency (HACAT [4]): inactive
Potency (MCC-13): inactive
Potency (MKL-1): inactive
Potency (MKL-2): inactive
outcome (NIH3T3 [5]): inactive
Potency (UISO): inactive
Potency (WaGa): inactive

C=CCn1c(=O)c2cnc(Nc3ccc(N4CCN(C)CC4)cc3)nc2n1-c1cccc(C(C)(C)O)n1
Potency (HEK293): 235 nM (active) and 920 nM (active)
Potency (HaCat [1]): 332 nM (active) and 1.64 µM (active)
Potency (KB-3-1): 264 nM (active)
Potency (NIH3T3 [2]): 469 nM (active) and 1.16 µM (active)
Potency (MCC-13): 6620 nM (active)
Potency (MCC-26): 4690 nM (active)
Potency (MKL-1): 662 nM (active)
Potency (UISO): 3720 nM (active)
Potency (C33A): 1410 nM (active)
Potency (CAOV3): 3550 nM (active)
Potency (CASKI): 3160 nM (active)
Potency (Es-2): 1260 nM (active)
Potency (HeLa): 708 nM (active)
Potency (Hek293T [3]): 631 nM (active)
Potency (JEG-3): 3550 nM (active)

CN1CCN(Cc2ccc(NC(=O)Nc3ccc(Oc4cc(NC(=O)C5CC5)ncn4)cc3)cc2C(F)(F)F)CC1
Potency (HEK293): 184 nM (active)
Potency (HaCat [1]): 743 nM (active) and 920 nM (active)
Potency (KB-3-1): 132 nM (active) and 206 nM (active)
Potency (NIH3T3 [2]): 590 nM (active)
Potency (MCC-13): 2350 nM (active)
Potency (MCC-26): 1180 nM (active)
Potency (MKL-1): 372 nM (active)
Potency (MKL-2): 264 nM (active)
Potency (UISO): 332 nM (active)
Potency (CASKI): 1780 nM (active)
Potency (Es-2): 1580 nM (active)
Potency (HeLa): 891 nM (active)
Potency (Hek293T [3]): 1410 nM (active)
Potency (JEG-3): 2820 nM (active)

C=CC(=O)Nc1cccc(Oc2nc(Nc3ccc(N4CCN(C)CC4)cc3)ncc2Cl)c1
Potency (HEK293): 5.26 µM (active) and 9.2 µM (active)
Potency (HaCat [1]): 1.18 µM (active) and 2.31 µM (active)
Potency (KB-3-1): 2.96 µM (active) and 5.8 µM (active)
Potency (NIH3T3 [2]): 3.72 µM (active) and 6.51 µM (active)
Potency (MCC-13): 7430 nM (active)
Potency (MCC-26): 11800 nM (active)
Potency (MKL-1): 3320 nM (active)
Potency (MKL-2): 8330 nM (active)
Potency (CAOV3): 7940 nM (active)
Potency (CASKI): 10000 nM (active)
Potency (Es-2): inactive
Potency (HeLa): 7940 nM (active)
Potency (JEG-3): inactive

CC(=O)SC[C@@H](C)C(=O)N1CCC[C@H]1C(=O)N[C@@H](Cc1ccccc1)C(=O)O
outcome (HEK293): inactive
max response (HaCat [1]): 1.63%
max response (KB-3-1): 2.35%
max response (NIH3T3 [2]): 0.0761%
outcome (HEK293T [6]): inactive
Potency (MCC-13): inactive
Potency (MCC-26): inactive
Potency (MKL-1): inactive
Potency (MKL-2): inactive
Potency (UISO): inactive
Potency (WaGa): inactive
Potency (C33A): inactive
Potency (CAOV3): inactive
Potency (CASKI): inactive
Potency (Es-2): inactive
Potency (HeLa): inactive
Potency (Hek293T [3]): inactive
Potency (JEG-3): inactive

C=CC(=O)Nc1cc2c(Nc3ccc(F)c(Cl)c3)ncnc2cc1OCCCN1CCOCC1
Potency (HEK293): 7500 nM (active)
Potency (HaCat [1]): 9.4 nM (active)
outcome (KB-3-1): inactive
Potency (NIH3T3 [2]): 4730 nM (active)
Potency (MCC-13): inactive
Potency (MCC-26): inactive
Potency (CASKI): 8910 nM (active)
Potency (Es-2): inactive
Potency (HeLa): inactive
Potency (Hek293T [3]): inactive
Potency (JEG-3): inactive

NCC(=O)Nc1ccc(-n2nc(C(F)(F)F)cc2-c2ccc3c(ccc4ccccc43)c2)cc1
Potency (HEK293): 166 nM (active) and 1.46 µM (active)
max response (HaCat [1]): -18.9%
Potency (KB-3-1): 26.4 µM (active) and 23.1 µM (active)
max response (NIH3T3 [2]): -0.49%
Potency (MCC-13): inactive
Potency (MCC-26): inactive
Potency (MKL-1): inactive
Potency (MKL-2): inactive
Potency (C33A): inactive
Potency (CAOV3): inactive
Potency (CASKI): inactive
Potency (Es-2): inactive

C[C@H]1C[C@@H]2[C@@H]([C@@H](O)C[C@@]3(C)[C@H]2CC[C@]3(O)C(=O)CO)[C@@]2(C)C=CC(=O)C=C12
max response (HEK293): -9.41%
max response (HaCat [1]): -11.8%
max response (KB-3-1): -1.28% and 2.95%
outcome (NIH3T3 [2]): inactive
Potency (MCC-13): inactive
Potency (MCC-26): inactive
Potency (MKL-1): inactive
Potency (MKL-2): inactive
outcome (NIH3T3 [5]): inactive
Potency (UISO): inactive
Potency (WaGa): inactive

Nc1cc(C(F)(F)F)c(-c2cc(N3CCOCC3)nc(N3CCOCC3)n2)cn1
Potency (HEK293): 935 nM (active) and 2.31 µM (active)
Potency (HaCat [1]): 1.18 µM (active) and 1.64 µM (active)
Potency (KB-3-1): 743 nM (active) and 1.46 µM (active)
Potency (NIH3T3 [2]): 1.05 µM (active) and 2.59 µM (active)
Potency (MCC-13): 2960 nM (active)
Potency (MCC-26): 2350 nM (active)
Potency (MKL-1): 1660 nM (active)
Potency (MKL-2): inactive
Potency (UISO): 1660 nM (active)
Potency (C33A): 15800 nM (active)
Potency (CASKI): 3550 nM (active)
Potency (Es-2): 6310 nM (active)
Potency (HeLa): 3980 nM (active)
Potency (Hek293T [3]): 3160 nM (active)
Potency (JEG-3): 7940 nM (active)

Nc1ncnc2c1c(-c1cnc3[nH]ccc3c1)nn2C1CCCC1
Potency (HEK293): 1.48 µM (active) and 2.59 µM (active)
Potency (HaCat [1]): 2.64 µM (active) and 1.84 µM (active)
Potency (KB-3-1): 1.66 µM (active) and 4.61 µM (active)
Potency (NIH3T3 [2]): 83.3 nM (active) and 517 nM (active)
Potency (MCC-13): 4180 nM (active)
Potency (MCC-26): 10500 nM (active)
Potency (UISO): 4690 nM (active)
Potency (CASKI): 11200 nM (active)
Potency (Es-2): 10000 nM (active)
Potency (HeLa): 10000 nM (active)
Potency (Hek293T [3]): 7940 nM (active)

CNC(=O)c1ccc(-c2cnc3ncc(Cc4ccc5ncccc5c4)n3n2)cc1F
outcome (HEK293): inactive
max response (HaCat [1]): -3.74% and -10.2%
max response (KB-3-1): 3.93% and 3.42%
max response (NIH3T3 [2]): -7.6% and -25.4%
outcome (HEK293T [6]): inactive
Potency (MCC-13): inactive
Potency (MCC-26): inactive
Potency (MKL-1): inactive
Potency (MKL-2): inactive
Potency (UISO): inactive
Potency (WaGa): inactive
Potency (C33A): inactive
Potency (CAOV3): inactive
Potency (CASKI): inactive
Potency (Es-2): inactive
Potency (HeLa): inactive
Potency (Hek293T [3]): inactive
Potency (JEG-3): inactive
